Laboratory results as given in PubChem BioAssay AID1159580 (chemical genetic matrix, 2015).
“And” between values parts separate entries of the source, which are not always exact repeats. Equal entries are not always repeated. About 2,000 (36%) of roughly 5,500 compounds were called active. Roughly 18% stayed inconclusive and do not appear here. Rule as the data show it: active = normalized growth mostly below about 0.91 (no sharp cut-off); inconclusive = no clear call, values can overlap the other calls; inactive = mostly above about 0.92. The list shows a part of the results. Where a structure was tested more than once in an assay, its records may differ in their call.

Assay: chemical genetic growth profiling, strain panel (AID 1159580);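 also: tested at 20 µM; growth read once vehicle control cultures reached saturation at 30 °C; 1 = growth at the plate median or of vehicle wells; lower values mean less growth of the strain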
Settings: S. cerevisiae deletion strains, growth OD

**Q.** For `O=c1cc(-c2ccccc2)oc2cc(O)cc(O)c12`, which normalized growth (locus YAL013W, strain DEP1, stronger effect = lower value) is on record?
**A.** 0.956 (inactive)

**Q.** What about the normalized growth (locus YAL021C, strain ccr4, stronger effect = lower value) of the same compound?
**A.** 0.968 (inactive) and 0.933 (inactive)

**Q.** And the normalized growth (locus YAL026C, strain drs2, stronger effect = lower value)?
**A.** 0.911 (inactive) and 0.786 (active)

**Q.** What about the normalized growth (locus YAL030W, strain snc1, stronger effect = lower value) of the same compound?
**A.** 0.943 (inactive) and 0.913 (active)

**Q.** And the normalized growth (locus YBL061C, strain skt5, stronger effect = lower value)?
**A.** 0.904 (active)

**Q.** What about the normalized growth (locus YBR009C, strain hhf1, stronger effect = lower value) of the same compound?
**A.** 0.915 (inactive) and 0.773 (active)

**Q.** What about the normalized growth (locus YBR021W, strain FUR4, stronger effect = lower value) of the same compound?
**A.** 1.01 (inactive)

**Q.** And the normalized growth (locus YBR023C, strain chs3, stronger effect = lower value)?
**A.** 1.01 (inactive) and 0.851 (active)

**Q.** And the normalized growth (locus YBR171W, strain sec66, stronger effect = lower value)?
**A.** 0.953 (inactive) and 0.858 (active)

**Q.** And the normalized growth (locus YBR229C, strain ROT2, stronger effect = lower value)?
**A.** 0.993 (inactive)

**Q.** What about the normalized growth (locus YBR231C, strain swc5, stronger effect = lower value) of the same compound?
**A.** 0.938 (inactive) and 0.875 (active)

**Q.** What about the normalized growth (locus YBR279W, strain paf1, stronger effect = lower value) of the same compound?
**A.** 0.947 (inactive) and 0.922 (active)

**Q.** And the normalized growth (locus YCL011C, strain gbp2, stronger effect = lower value)?
**A.** 0.937 (inactive) and 0.86 (active)

**Q.** What about the normalized growth (locus YCL016C, strain dcc1, stronger effect = lower value) of the same compound?
**A.** 1.07 (inactive) and 0.875 (active)

**Q.** And the normalized growth (locus YCL029C, strain bik1, stronger effect = lower value)?
**A.** 0.911 (inactive)

**Q.** What about the normalized growth (locus YCL061C, strain MRC1, stronger effect = lower value) of the same compound?
**A.** 0.951 (inactive) and 0.802 (active)

**Q.** And the normalized growth (locus YCL069W, strain vba3, stronger effect = lower value)?
**A.** 0.978 (inactive) and 0.896 (active)

**Q.** What about the normalized growth (locus YCR088W, strain abp1, stronger effect = lower value) of the same compound?
**A.** 0.957 (inactive) and 0.923 (inactive)

**Q.** What about the normalized growth (locus YDL005C, strain med2, stronger effect = lower value) of the same compound?
**A.** 0.961 (inactive) and 0.958 (inactive)

**Q.** What about the normalized growth (locus YDL035C, strain GPR1, stronger effect = lower value) of the same compound?
**A.** 0.919 (inactive)

**Q.** And the normalized growth (locus YDL040C, strain nat1, stronger effect = lower value)?
**A.** 1.02 (inactive) and 0.916 (active)

**Q.** What about the normalized growth (locus YDL074C, strain BRE1, stronger effect = lower value) of the same compound?
**A.** 0.87 (inactive)

**Q.** What about the normalized growth (locus YDL101C, strain DUN1, stronger effect = lower value) of the same compound?
**A.** 0.987 (inactive)

**Q.** And the normalized growth (locus YDL134C, strain PPH21, stronger effect = lower value)?
**A.** 0.954 (inactive)

**Q.** And the normalized growth (locus YDL185W, strain tfp1, stronger effect = lower value)?
**A.** 0.946 (inactive)

**Q.** What about the normalized growth (locus YDL192W, strain arf1, stronger effect = lower value) of the same compound?
**A.** 0.919 (inactive)

**Q.** And the normalized growth (locus YDR001C, strain nth1, stronger effect = lower value)?
**A.** 0.96 (inactive) and 0.917 (active)

**Q.** And the normalized growth (locus YDR069C, strain doa4, stronger effect = lower value)?
**A.** 0.926 (inactive) and 0.919 (inactive)

**Q.** What about the normalized growth (locus YDR101C, strain arx1, stronger effect = lower value) of the same compound?
**A.** 0.921 (inactive)

**Q.** And the normalized growth (locus YDR137W, strain rgp1, stronger effect = lower value)?
**A.** 0.675 (active) and 0.533 (active)

**Q.** And the normalized growth (locus YDR150W, strain NUM1, stronger effect = lower value)?
**A.** 0.973 (inactive)

**Q.** What about the normalized growth (locus YDR159W, strain sac3, stronger effect = lower value) of the same compound?
**A.** 0.853 (active) and 0.785 (active)

**Q.** And the normalized growth (locus YDR162C, strain NBP2, stronger effect = lower value)?
**A.** 0.92 (inactive)

**Q.** And the normalized growth (locus YDR195W, strain ref2)?
**A.** 0.986 (inactive) and 1.15 [resistant] (active)

**Q.** What about the normalized growth (locus YDR297W, strain sur2, stronger effect = lower value) of the same compound?
**A.** 0.946 (inactive) and 0.907 (active)

**Q.** What about the normalized growth (locus YDR318W, strain mcm21, stronger effect = lower value) of the same compound?
**A.** 0.902 (active)

**Q.** And the normalized growth (locus YDR334W, strain swr1, stronger effect = lower value)?
**A.** 0.954 (inactive) and 0.887 (active)

**Q.** What about the normalized growth (locus YDR335W, strain msn5, stronger effect = lower value) of the same compound?
**A.** 0.957 (inactive) and 0.88 (active)

**Q.** What about the normalized growth (locus YDR388W, stronger effect = lower value) of the same compound?
**A.** 0.914 (active)

**Q.** And the normalized growth (locus YDR392W, strain spt3, stronger effect = lower value)?
**A.** 0.595 (active) and 0.401 (active)

**Q.** And the normalized growth (locus YDR502C, strain sam2, stronger effect = lower value)?
**A.** 0.922 (inactive)

**Q.** What about the normalized growth (locus YEL003W, strain gim4, stronger effect = lower value) of the same compound?
**A.** 0.952 (inactive) and 0.809 (active)

**Q.** And the normalized growth (locus YEL037C, strain rad23, stronger effect = lower value)?
**A.** 0.941 (inactive) and 0.911 (active)

**Q.** And the normalized growth (locus YEL061C, strain CIN8 (second series), stronger effect = lower value)?
**A.** 0.961 (inactive) and 0.888 (active)

**Q.** And the normalized growth (locus YEL061C, strain CIN8, stronger effect = lower value)?
**A.** 0.967 (inactive)

**Q.** And the normalized growth (locus YER015W, strain faa2, stronger effect = lower value)?
**A.** 0.936 (inactive) and 0.867 (active)

**Q.** And the normalized growth (locus YER016W, strain bim1, stronger effect = lower value)?
**A.** 1.07 (inactive) and 0.92 (active)

**Q.** What about the normalized growth (locus YER110C, stronger effect = lower value) of the same compound?
**A.** 0.945 (inactive)

**Q.** What about the normalized growth (locus YER111C, strain swi4, stronger effect = lower value) of the same compound?
**A.** 0.97 (inactive) and 0.951 (inactive)

**Q.** What about the normalized growth (locus YER155C, strain BEM2 (second series), stronger effect = lower value) of the same compound?
**A.** 0.686 (active) and 0.499 (active)

**Q.** What about the normalized growth (locus YER155C, strain BEM2, stronger effect = lower value) of the same compound?
**A.** 0.969 (inactive)

**Q.** What about the normalized growth (locus YER167W, strain BCK2, stronger effect = lower value) of the same compound?
**A.** 0.928 (inactive)

**Q.** And the normalized growth (locus YFR010W, strain ubp6, stronger effect = lower value)?
**A.** 0.931 (inactive) and 0.919 (inactive)

**Q.** And the normalized growth (locus YGL078C, strain dbp3, stronger effect = lower value)?
**A.** 0.957 (inactive)

**Q.** What about the normalized growth (locus YGL086W, strain mad1, stronger effect = lower value) of the same compound?
**A.** 0.853 (active)

**Q.** What about the normalized growth (locus YGL167C, strain pmr1, stronger effect = lower value) of the same compound?
**A.** 0.924 (inactive) and 0.87 (active)

**Q.** And the normalized growth (locus YGL173C, strain kem1, stronger effect = lower value)?
**A.** 0.858 (active) and 0.891 (active)

**Q.** What about the normalized growth (locus YGL227W, strain vid30, stronger effect = lower value) of the same compound?
**A.** 0.952 (inactive) and 0.909 (active)

**Q.** What about the normalized growth (locus YGL240W, strain doc1, stronger effect = lower value) of the same compound?
**A.** 0.797 (active) and 0.631 (active)

**Q.** And the normalized growth (locus YGL248W, strain PDE1, stronger effect = lower value)?
**A.** 0.949 (inactive)

**Q.** What about the normalized growth (locus YGL253W, strain hxk2, stronger effect = lower value) of the same compound?
**A.** 0.941 (inactive) and 0.855 (active)

**Q.** What about the normalized growth (locus YGR078C, strain PAC10, stronger effect = lower value) of the same compound?
**A.** 0.858 (inactive)

**Q.** What about the normalized growth (locus YGR135W, strain pre9, stronger effect = lower value) of the same compound?
**A.** 0.879 (active)

**Q.** What about the normalized growth (locus YGR229C, strain SMI1, stronger effect = lower value) of the same compound?
**A.** 0.802 (active)

**Q.** And the normalized growth (locus YGR252W, strain gcn5, stronger effect = lower value)?
**A.** 0.762 (active)

**Q.** What about the normalized growth (locus YHR013C, strain ard1, stronger effect = lower value) of the same compound?
**A.** 1.06 (inactive) and 1.1 (inactive)

**Q.** What about the normalized growth (locus YHR027C, strain rpn1, stronger effect = lower value) of the same compound?
**A.** 0.95 (inactive) and 0.901 (active)

**Q.** And the normalized growth (locus YHR030C, strain SLT2, stronger effect = lower value)?
**A.** 0.967 (inactive) and 0.884 (inactive)

**Q.** What about the normalized growth (locus YHR079C, strain IRE1 (second series), stronger effect = lower value) of the same compound?
**A.** 0.92 (active)

**Q.** And the normalized growth (locus YHR079C, strain IRE1, stronger effect = lower value)?
**A.** 0.862 (inactive)

**Q.** What about the normalized growth (locus YHR094C, strain hxt1, stronger effect = lower value) of the same compound?
**A.** 0.964 (inactive)

**Q.** What about the normalized growth (locus YHR129C, strain ARP1, stronger effect = lower value) of the same compound?
**A.** 0.992 (inactive)

**Q.** What about the normalized growth (locus YHR142W, strain chs7, stronger effect = lower value) of the same compound?
**A.** 0.889 (inactive) and 0.702 (active)

**Q.** What about the normalized growth (locus YHR200W, strain rpn10, stronger effect = lower value) of the same compound?
**A.** 0.91 (active)

**Q.** And the normalized growth (locus YIL066C, strain RNR3, stronger effect = lower value)?
**A.** 0.959 (inactive)

**Q.** And the normalized growth (locus YIL073C, strain SPO22, stronger effect = lower value)?
**A.** 0.854 (inactive)

**Q.** What about the normalized growth (locus YIL125W, strain kgd1, stronger effect = lower value) of the same compound?
**A.** 0.955 (inactive)

**Q.** What about the normalized growth (locus YIR030C, strain dcg1, stronger effect = lower value) of the same compound?
**A.** 0.944 (inactive)

**Q.** What about the normalized growth (locus YJL092W, strain hpr5, stronger effect = lower value) of the same compound?
**A.** 0.954 (inactive) and 0.91 (active)

**Q.** What about the normalized growth (locus YJL095W, strain BCK1 (second series), stronger effect = lower value) of the same compound?
**A.** 0.942 (inactive) and 0.879 (active)

**Q.** What about the normalized growth (locus YJL095W, strain BCK1, stronger effect = lower value) of the same compound?
**A.** 0.825 (inactive) and 0.889 (inactive)

**Q.** And the normalized growth (locus YJL115W, strain asf1, stronger effect = lower value)?
**A.** 0.954 (inactive) and 0.904 (active)

**Q.** What about the normalized growth (locus YJL129C, strain trk1, stronger effect = lower value) of the same compound?
**A.** 0.816 (active) and 0.603 (active)

**Q.** And the normalized growth (locus YJL134W, strain LCB3, stronger effect = lower value)?
**A.** 0.991 (inactive)

**Q.** What about the normalized growth (locus YJL154C, strain vps35, stronger effect = lower value) of the same compound?
**A.** 0.97 (inactive) and 0.918 (active)

**Q.** What about the normalized growth (locus YJL164C, strain tpk1, stronger effect = lower value) of the same compound?
**A.** 0.909 (active) and 0.811 (active)

**Q.** What about the normalized growth (locus YJL166W, strain qcr8, stronger effect = lower value) of the same compound?
**A.** 0.891 (active) and 0.741 (active)

**Q.** What about the normalized growth (locus YJL168C, strain set2, stronger effect = lower value) of the same compound?
**A.** 0.948 (inactive)

**Q.** What about the normalized growth (locus YJL187C, strain SWE1 (second series), stronger effect = lower value) of the same compound?
**A.** 0.939 (inactive)

**Q.** And the normalized growth (locus YJL187C, strain SWE1, stronger effect = lower value)?
**A.** 0.952 (inactive) and 0.902 (active)

**Q.** And the normalized growth (locus YJR043C, strain POL32, stronger effect = lower value)?
**A.** 0.899 (inactive)

**Q.** And the normalized growth (locus YJR066W, strain TOR1, stronger effect = lower value)?
**A.** 0.883 (inactive)
